# The list is not random: actives were taken first. Their share in the collection is about 8%.
# SARS PLP yeast – blocks SARS-CoV papain-like protease in a yeast assay; Potency, µM (titrated, usually from 32.9 µM), for inactives: at the top dose activity, positive = growth rescue, most hits filed as activators; S. cerevisiae expressing SARS-CoV PLpro, growth rescue; 0.19% of 330,000 active; calls by dose curve; also: potency is read from the fitted curve at half-maximal effect; 0% is about no effect; nearly all actives have a fitted effect of over 55% in size
# FMDV antiviral – blocks foot and mouth disease virus | FMDV antiviral cell-based qHTS | Potency, µM (titrated, usually from 57.9 µM), without a hit: at the top dose activity change, negative = inhibition, most hits filed as inhibitors | 1.2% of 410,000 active; calls by dose curve; tested in HEK293T cells; also: read-out not given here; potency is read from the fitted curve at half-maximal effect; % is scaled to controls: 0 for no effect and ±100 for the full control effect; nearly all actives have a fitted effect of over 45% in size
# Lassa entry inh – inhibitors of Lassa virus binding or cell entry | 1.2% of 300,000 active | Potency, µM (series often up to 37.9 µM), without a hit: at the highest dose activity change, negative = inhibition, usual class: inhibitors | Lassa virus pseudotype entry inhibition, cell reporter; calls by dose curve; tested in HEK293 cells; also: potency is read from the fitted curve at half-maximal effect; % is scaled to controls: 0 for no effect and ±100 for the full control effect; nearly all actives have a fitted effect of over 50% in size
# HCMV antiviral – inhibitors of human cytomegalovirus | HFF cells, HCMV-luciferase reporter, 72 h; hits give low values | AID 1259415 | 4.5% of 410,000 active | activity change, negative = inhibition, % at 57.5 µM; in the data active = activity change below about -60%; inconclusive = no clear call, values can overlap the other calls; inactive = above about -39%; also: % is scaled to controls: 0 for no effect and ±100 for the full control effect
#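 Screen run at 2 compound doses on HFFs infected with reporter HCMV, MOI 1 PFU/cell. Luciferase activity from cell lysates at 72 h post infection gave inhibition relative to buffer-only and Salinomycin wells.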
# Marburg entry inh – inhibitors of Marburg virus binding or cell entry. Marburg virus pseudotyped entry inhibition, cell reporter. Potency, µM (doses to about 37.8 µM), inactives show at the highest dose activity change, negative = inhibition, actives largely listed as inhibitors. 1.8% of 300,000 active. AID 540276; calls by dose curve; tested in HEK293 cells; also: potency is read from the fitted curve at half-maximal effect; % is scaled to controls: 0 for no effect and ±100 for the full control effect
# HCV inh – blocks hepatitis C virus. Huh7.5.1 HCVcc-Cre infection, luciferase reporter, 44 h. Potency, µM (titrated, usually from 41.8 µM), inactives show top-dose activity change, negative = inhibition, hits mostly inhibitors. 3.4% of 340,000 active. AID 651820; active = well fitted inhibition curve with a large enough effect; inconclusive = small, poorly fitted or top-dose-only effect, or another doubt; inactive = no such curve, though single readings can be large or run the other way; also: potency is read from the fitted curve at half-maximal effect; % is scaled to controls: 0 for no effect and ±100 for the full control effect
#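 Cells seeded at 1,000/well and cultured 4 h, then compounds added followed by HCVcc-Cre virus (~0.5 moi). After 44 h further culture, luciferase substrate was added, plates held 15 min at room temperature, and luminescence read for 15 sec.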
# * hit, by the source's call; ? = inconclusive; nt = not tested or not shown; ! = a repeat was not active; [ ] = dose if it differs, or a comment.
SMILES,SARS PLP yeast,FMDV antiviral,Lassa entry inh,HCMV antiviral,Marburg entry inh,HCV inh
COc1ccc2[nH]c(C(=O)N/N=C/c3ccc(OC)c(O)c3)cc2c1,0%,7%,5.6µM*,-74*,?,-14%
Cc1ccccc1Cn1ccn(-c2ccc(F)c(F)c2)c(=O)c1=O,nt,-9%,0%[46.1 µM],-35,nt,nt
CCc1ccc(/C=N/Nc2ncnc3nc[nH]c23)cc1,2%,-26%,7.9µM*,36,?,10%
COc1ccc(NC(=O)C(NC(=O)C2CCC(C)CC2)C(C)C)cc1 (centres undefined),nt,12%,4%[46.1 µM],7,-4%[46.1 µM],nt
CC(C)c1ccc(NC(=O)c2ccc(NS(C)(=O)=O)cc2)cc1,0%,-6%,-9%,-5,?,6.3µM*
CN1CCN(c2ccc(NC(=O)c3ccc([N+](=O)[O-])o3)cc2Cl)CC1,-1%,0%,?,-101*,11µM*,22µM*
CCOC(=O)C1CCCN(C(=O)c2ccc(Cn3c(=S)[nH]c4cc(C(=O)OC)ccc4c3=O)cc2)C1 (centres undefined),6%,-26%,-20%,48,?,?
COc1ccc2nc(-c3nc4ccccc4[nH]3)c(C)nc2c1,nt,nt,nt,17,nt,nt
CN1Cc2sc(NC(=S)NC(=O)c3ccccc3)c(C#N)c2CC1(C)C,-3%,?,?,-76*,?,?
Cc1cccc2cc(CNCCCN3CCCC3=O)c(N3CCN4CCCC4C3)nc12 (centres undefined),nt,4%,nt,nt,nt,nt
COc1ccccc1-c1nc2c(c(SCc3cc(C)ccc3C)n1)Cc1c(CO)cnc(C)c1O2,nt,-29%,-25%[46.1 µM],5,nt,nt
COc1cc(C=NNc2ncnc3c2cnn3Cc2ccccc2)ccc1O,nt,nt,7.9µM*,nt,nt,nt
Cc1ccccc1OCCCSc1nc2ccccc2[nH]1,-109%,?,?,-70*,?,?
O=C(COC(=O)CCN1C(=O)/C(=C\C=C\c2ccccc2)SC1=S)Nc1cc(F)ccc1F,-1%,?,?,-62*,?,4%
CSCCC(NC(=O)c1ccccc1Br)C(=O)N1CCN(C/C=C/c2ccccc2)CC1 (centres undefined),nt,-29%,nt,-83*,nt,?
CCc1nn(CC(=O)NCCc2ccc(OC)cc2OC)c(=O)c2cc3occc3n12,?,2%,-13%[46.1 µM],-62*!,-21%[46.1 µM],?
COc1ccc(N2CCN(C3(c4ccccc4)C(=O)c4ccccc4C3=O)CC2)cc1,nt,-2%,-15%[46.1 µM],-12,?,nt
O=C(O)c1c(Sc2ccccc2)c2cc(Cl)ccc2n1Cc1ccc(Cl)cc1,nt,-24%,nt,nt,nt,nt
Cc1ccc(NC(=O)C(=O)c2c(-c3ccccc3)cc3ccccn23)cc1S(=O)(=O)N1CCOCC1,0%,-16%,-1%,-76*,?,?
COc1cc(OC)cc(C(=O)Nc2ccc3nc4n(c(=O)c3c2)CCCC4)c1,-2%,34%,nt,?,nt,?
Cc1cn(CC(=O)NCCCc2ccccc2)c(=O)[nH]c1=O,nt,-15%,nt,24,nt,2.8µM*
CC(=O)Nc1c(C)nn(-c2ccccc2)c1N1CCC(C(=O)NCc2ccc(Cl)cc2)CC1,nt,-17%,15%[46.1 µM],-23,nt,nt
Cc1ccc(OC(=O)C2c3ccccc3Oc3ccccc32)cc1C,5%,-25%,18µM*,-28,?,-2%
CC(C)n1c(O)c(C2c3cc(Cl)ccc3Oc3[nH]c(=O)n(C(C)C)c(=O)c32)c(=O)[nH]c1=O (centres undefined),-7%,3.5µM*,?,nt,?,5µM*
COc1ccc2nc(N(Cc3cccnc3)C(=O)CCc3ccccc3)sc2c1,nt,22%,-25%[46.1 µM],-31,nt,nt
SMILES,SARS PLP yeast,FMDV antiviral,Lassa entry inh,HCMV antiviral,Marburg entry inh,HCV inh
COc1ccc(OCc2nc3c4c(ncn3n2)-c2ccccc2CC42CCCC2)cc1,17%,?,-4%,?,?,?
CCCNC(=O)c1ccc(SCC(=O)N(CC)CC)c([N+](=O)[O-])c1,3%,17%,14%,-67*,-6%,?
COc1ccccc1NC(=O)c1cc(-c2cc(OC)c(OC)c(OC)c2)nc2ccccc12,7%,-22%,?,-6,3.2µM*,?
CCOc1ccc(C(C)NC(=S)NCc2ccc(Cl)cc2)cc1 (centres undefined),0%,3%,nt,-74*,nt,?
O=C(N/N=C/c1ccc(O)c(O)c1)c1ccc(-n2cnnn2)cc1,-32%,-5%,nt,4,nt,?
Cc1ccccc1OCCn1c(=N)n(C(C)C)c2ccccc21,nt,?,-24%[46.1 µM],-69*,?,nt
CCOC(=O)N1CCC(NC(=O)c2ccc3c(c2)N(C)C(=O)/C(=C/c2cccc(OC)c2)S3)CC1,-1%,?,nt,-19,nt,3.2µM*
Oc1ccc(NCc2ccc(OCc3ccccc3Cl)cc2)cc1,nt,13%,?,7,?,nt
O=C(CSc1ncnc2c1nnn2Cc1ccccc1F)N1CCN(c2ccccc2)CC1,-4%,35µM*,?,-16,-8%,5%
C=CCn1c(O)c(C(C)=Nc2ccc(N(CC)CC)cc2)c(=O)[nH]c1=O,3%,?,?,39,-18%,?
O=c1c2c(nc3c(-c4ccc(Cl)cc4)c[nH]n13)CCC2,-5%,-15%,?,-77*,?,?
CCC[C@H]1[C@@H](NC(=O)Nc2cc(Cl)cc(Cl)c2)CC[C@@]23CCCN2C(=O)CCC[C@@H]13,nt,nt,nt,-27,nt,nt
CCN(C(=O)Cn1cc(C(=O)c2ccc(F)cc2)c(=O)c2ccc(C)nc21)c1cccc(C)c1,nt,-16%,-6%[46.1 µM],-33,nt,nt
O=C(Nc1ccc(F)c(F)c1)c1ccc(F)c(S(=O)(=O)N2CCC3(CC2)OCCO3)c1,2%,?,?,-82*!,?,13µM*
Cc1cc(NC(=O)c2cc([N+](=O)[O-])ccc2Cl)no1,1%,?,-25%,-33,?,12%
O=C(c1ccccc1)c1ccc(N2CCN(C(=O)c3cccc(F)c3F)CC2)c(F)c1,6.3µM*,-67%,nt,-22,nt,13µM*
Cc1ncc(S(=O)(=O)c2ccccc2)c(-c2ccccc2)n1,12%,-18%,2%,-18,-18%,16%
COc1cccc(/C=N/NC(=O)c2ccc([N+](=O)[O-])cc2Cl)c1O,?,0%,15µM*,-29,?,?
CC(=O)c1cn(CC(=O)NCCc2c[nH]c3ccccc23)c2ccccc12,-3%,?,nt,-38,nt,10µM*
COc1ccc(/C=N/NC(=O)c2[nH]c3ccc(C)cc3c2-c2ccccc2)c(C(=O)O)c1OC,-1%,6%,-5%,-18,-16%[46.1 µM],-11%
O=C(CSc1cn(CCNC(=O)c2c(F)cccc2F)c2ccccc12)Nc1ccc(F)cc1,nt,-4%,-2%[46.1 µM],-17,2%[46.1 µM],nt
CC(NC(=S)NCc1ccc(F)cc1)C12CC3CC(CC(C3)C1)C2 (centres undefined),1%,-19%,?,-85*,?,-25%
CCCN1CCN(CCCNC(=O)c2ccc3c(c2)sc2nc(-c4ccc(C)cc4)cn23)CC1,nt,5%,3%[46.1 µM],nt,nt,nt

# Screening results as filed in PubChem BioAssay.
